Assay results reported in PubChem BioAssay (NCATS).
Results filed as inconclusive are left out. Active and inactive are the calls of the source. Calls follow the shape of the full dose curve.

Assay: qHTS Assay for Lipid Storage Modulators (AID 1519); as to activity change, negative = inhibition: % is scaled to controls: 0 for no effect and ±100 for the full control effect
Details: Drosophila S3 cells, BODIPY lipid droplet/cell ratio, laser cytometry, cells loaded with oleic acid
Source text: NIH Molecular Libraries Probe Production Centers Network [MLPCN]
NIH Chemical Genomics Center [NCGC]
Assay Submitter (PI): Beller, Mathias; Max-Planck-Institut fur Biophysikalische Chemie
NCGC Assay Overview: Storing lipids as a reservoir for energy or the anabolism of elementary metabolites is a common feature of probably all cells and is conserved from bacteria to humans. The universal cellular lipid storage organelle is the so-called lipid storage droplet (LD). Although ubiquitous, LDs share a simple structure composed of a hydrophobic core that harbors the storage lipids, which is shielded by a droplet-specific phospholipid monolayer to which proteins are attached. The current model of LD biogenesis involves an incorporation of the lipid core into the membrane leaflets of the endoplasmic reticulum (ER) followed by a subsequent budding-like maturation of a LD, which ultimately pinches off. Once released, LD volume can increase by localized lipogenesis or fusion of existing droplets. Storage lipids are re-mobilized enzymatically by lipase activity. Lipase regulation in the adipocyte is heavily studied and involves multiple components including catecholamine signaling, the LD-associated proteins Perilipin and comparative gene identification-58 (CGI-58) and at least two lipases named hormone sensitive lipase (HSL) and adipocyte triglyceride lipase (ATGL). LD regulation outside of the adipocyte is poorly understood and only few components are known. However, there is an urgent need to learn more about ectopic fat depots as mislocalized storage of lipids, for example in the liver or muscle, is an eminent health problem associated with insulin resistance or the metabolic syndrome. We developed a laser-scanning cytometer assay to enable 1,536-well screening and combined the results of the small molecules screen with an RNAi database based on lipid storage.
NCGC Assay Protocol Summary:
We dispensed 4 uL of cells at 1.25 x 10^6 cells/mL into LoBase Aurora COC 1,536-well plates (black walled, clear bottom) with a bottle-valve solenoid-based dispenser (Aurora) to obtain 5,000 cells/well. Triacsin C (Sigma-Aldrich T-4540), an inhibitor of long-chain fatty acyl CoA synthetase that blocks synthesis of triglycerides, was used as a positive control for lipid under-storage. A total of 23 nL of compound solution of different concentrations were transferred to the assay plates using a Kalypsys pin tool equipped with a 1,536-pin array containing 10-nL slotted pins (FP1S10, 0.457-mm diameter, 50.8 mm long; V&P Scientific). One microliter of oleic acid (400 uM) was added, and the plate was lidded with stainless steel rubber gasket lined lids containing pinholes. […] Fluorescence was detected by excitation of the fluorophores with a 488-nm laser on an Acumen Explorer (TTP Lab Tech). The total intensity in channel 1 (500-530 nm) reflected lipid droplet accumulation. […] The ratio of the total intensity in PMT channel 1 over total intensity of channel 3 was also calculated. Percent activity was computed relative to an internal control (100% inhibited lipid droplet deposition due to the presence of 20 uM Triacsin C), which was added to 32 wells/plate.

[1] = measured here: cell count channel max response
[2] = measured here: lipid channel max response

Row | SMILES | activity change, negative = inhibition (at 25.7 µM (top of the series)) | max response [1] | max response [2] | activity change, negative = inhibition (at 57.5 µM (top of the series))
1 | Nc1ccc(S(=O)(=O)Nc2ncccn2)cc1 | 0.373% (inactive) | -6.66% | -7.25% | 
2 | C[C@H]1C[C@@H]2[C@@H]([C@@H](O)C[C@@]3(C)[C@H]2CC[C@]3(O)C(=O)CO)[C@@]2(C)C=CC(=O)C=C12 | -1.2% (inactive) | -15.5% | -14.8% | 
3 | CC[C@@]1(O)C(=O)OCc2c1cc1n(c2=O)Cc2cc3cc(O)ccc3nc2-1 |  | -6.87% | -17.5% | -14.2% (inactive)
4 | O=c1c2ccccc2nc2n1CCc1c-2[nH]c2ccccc12 |  | 45% | 50% | 1.95% (inactive)
5 | CC[C@H](CO)Nc1nc(NCc2ccccc2)c2ncn(C(C)C)c2n1 |  | 73% | 78.1% | 2.75% (inactive)
6 | Cc1coc2c1C(=O)C(=O)c1c-2ccc2c1CCCC2(C)C |  | 16.1% | 23.2% | 6.48% (inactive)
